HT1080 IDH1KD tx = HT-1080 IDH1 knockdown cell toxicity (counter line) | HT-1080 IDH1 knockdown viability, ATP luminescence, 48 h | Potency, µM (series often up to 46.1 µM), inactives show top-dose activity, negative = toxicity, actives largely listed as cytotoxic | 360,000 compounds, 2% hits | AID 686971;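 also: potency is read from the fitted curve at half-maximal effect; 0% = DMSO wells and -100% = cell-free medium wells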
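Viability of IDH1-knockdown HT-1080 fibrosarcoma cells was assessed by CellTiter-Glo after 48 h at 37 °C with titrated compound; concentration-effect curves were classified by fit quality and response size.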
HT1080NT lethal = kills 2HG-producing HT-1080-NT fibrosarcoma cells | HT-1080-NT fibrosarcoma viability, CellTiter-Glo ATP luminescence, 48 h | Potency, µM (highest dose often 46.1 µM), for the others: top-dose activity, negative = less viability, usual class: cytotoxic | 360,000 compounds, 1.6% hits;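 also: NT is the 2HG producing partner of a matched IDH1 knockdown line; potency is read from the fitted curve at half-maximal effect; 0% = DMSO-treated cells and -100% = media-only wells without cells; nearly all actives have a fitted effect of over 55% in size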
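Viability of the 2HG-overproducing fibrosarcoma line after 48 hours of compound exposure at 37 degrees C was determined by luminescence with CellTiter-Glo, and concentration-effect curves were then fitted and categorized.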
IL1B secr inh = blocks inflammasome-driven IL-1 beta release | activity change, % at 57.5 µM | 360,000 compounds, 4.7% hits | THP-1 LPS/ATP IL-1B secretion, AlphaLISA, 16 h; active compounds read low; in the data active = activity change below about -50%; inconclusive = mostly about -30% to -49%
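Secreted IL-1B measured by AlphaLISA bead assay after 16 h compound exposure of THP-1 cells; compounds (final up to 57.5 uM) added 1 h before LPS (250 ng/mL) and ATP (1.25 mM) stimulation; lower signal means less secretion.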
TDP1 cell noCPT = qHTS for Inhibitors of human tyrosyl-DNA phosphodiesterase 1 (TDP1): qHTS in cells in absence of CPT; AID 686978, 2013; DT40 Tdp1-/- hTDP1 cells, no CPT, ATP luminescence, 48 h; 420,000 compounds, 15% hits; Potency, µM (doses to about 46.2 µM), without a hit: at the highest dose activity change, negative = growth inhibition, usual class: inhibitors; also: potency is read from the fitted curve at half-maximal effect; nearly all actives have a fitted effect of over 55% in size
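Luminescent ATP content (CellTiter-Glo) served as the growth readout. Knockout chicken DT40 cells expressing human TDP1 were exposed to compounds without camptothecin for a minimum 48 hr at 37 °C.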
TDP1 cell CPT = DT40-hTDP1 cell growth loss with CPT; chicken DT40 Tdp1-/-;hTDP1 cells + 20 nM CPT, ATP luminescence, 48 h; Potency, µM (doses to about 46.2 µM), inactives show top-dose activity change, negative = growth inhibition, hits mostly inhibitors; 420,000 compounds, 12% hits; AID 686979; also: potency is read from the fitted curve at half-maximal effect; nearly all actives have a fitted effect of over 55% in size
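Cell growth measured by CellTiter-Glo luminescence after a minimum 48 h, 37 C compound exposure with 20 nM CPT in Tdp1-knockout DT40 cells stably expressing hTDP1, seeded 400/well; qHTS titration format.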
* marks the source's active call; other numbers are inactive results; [ ] = dose if it differs, or a comment. Rows were chosen to be rich in hits. Some 19% of all compounds tested hit in one or more screens of this group. Unless noted, calls follow the shape of the dose curve; as a rule, active = well fitted curve in the direction sought with a large enough effect; inconclusive = small, poorly fitted or top-dose-only effect, or another doubt; inactive = no such curve, though single readings can be large; an effect the other way counts as inactive or inconclusive. Unless noted, % is scaled to controls: 0 for no effect and ±100 for the full control effect.

Screening O=C1NC(c2ccc3c(c2)OCO3)Nc2ccccc21 (stereo unspecified) returned HT1080 IDH1KD tx 5%[9.24 µM], HT1080NT lethal inconclusive, IL1B secr inh 41, TDP1 cell noCPT 16µM* and TDP1 cell CPT 23µM*.
Fc1cc(Br)ccc1COc1ccc(-c2nnco2)cc1 was read as HT1080 IDH1KD tx 1%, HT1080NT lethal 17%, IL1B secr inh -23, TDP1 cell noCPT -6% and TDP1 cell CPT -2%.
Screening Cc1ccc(S(=O)(=O)N2CC(C(=O)O)=CC[C@H]2c2ccc(Cl)cc2)cc1 returned HT1080 IDH1KD tx -2%, HT1080NT lethal 8%, IL1B secr inh 3, TDP1 cell noCPT -16% and TDP1 cell CPT 2%.
Screening COc1ccc(N2CCN(C(=O)c3c(C)oc4ncnc(N5CCCCC5)c34)CC2)cc1 returned TDP1 cell noCPT 15µM* and TDP1 cell CPT inconclusive.
`CCNc1nc(Cl)nc(NCc2ccccc2)n1` gave HT1080 IDH1KD tx -5%, HT1080NT lethal -15%, IL1B secr inh -5, TDP1 cell noCPT -16% and TDP1 cell CPT -29%.
c1ccc(CNc2nc(NCc3ccccc3)c3sccc3n2)cc1 was read as HT1080 IDH1KD tx inconclusive, HT1080NT lethal inconclusive, IL1B secr inh -73*, TDP1 cell noCPT 18µM* and TDP1 cell CPT 23µM*.
Screening O=S(=O)(c1ccccc1)N1CCC2(CC1)CN(C(c1ccccc1)c1ccccc1)C2 returned TDP1 cell noCPT inconclusive and TDP1 cell CPT 7%.
For CCn1c(SCC(=O)Nc2ccc3c(c2)OCCO3)nnc1-c1cccnc1 the results were HT1080 IDH1KD tx -3%, HT1080NT lethal 2%, IL1B secr inh 14, TDP1 cell noCPT -13% and TDP1 cell CPT 0%.
Cc1ccc(/C=C2/C(=N)N3N=C(CC(=O)N4CCCC4)SC3=NC2=O)o1 was read as HT1080 IDH1KD tx 3%, HT1080NT lethal 2%, IL1B secr inh 6, TDP1 cell noCPT inconclusive and TDP1 cell CPT inconclusive.
Screening COc1ccc(CN(C)CC(=O)Nc2ccccc2C(F)(F)F)c(OC)c1 returned HT1080 IDH1KD tx -2%, HT1080NT lethal 0%, IL1B secr inh 4, TDP1 cell noCPT -29% and TDP1 cell CPT 8%.
Screening CC1(C)Cc2c(sc(/N=C/N3CCCC3)c2C#N)C(C)(C)N1 returned HT1080 IDH1KD tx -2%, HT1080NT lethal -1%, IL1B secr inh -13, TDP1 cell noCPT inconclusive and TDP1 cell CPT -6%.
Screening Cc1coc2cc3oc(=O)c(CCC(=O)NC4CC4)c(C)c3cc12 returned HT1080 IDH1KD tx 0%, HT1080NT lethal 0%, IL1B secr inh -14, TDP1 cell noCPT 13µM* and TDP1 cell CPT 16µM*.
For Cc1sc2ncnc(N3CCN(C(=O)c4ccco4)CC3)c2c1C the results were HT1080 IDH1KD tx -27%, HT1080NT lethal -26%, IL1B secr inh -23, TDP1 cell noCPT 21µM* and TDP1 cell CPT -19%.
Cn1c2ccccc2c2c(C(=O)N3CCN(c4ccc(F)cc4)CC3)cn(C3CCCCC3)c(=O)c21 was read as TDP1 cell noCPT 18µM* and TDP1 cell CPT 16µM*.
Screening CC1(C)CCN2CCC(C)(C)c3c(O)ccc1c32 returned HT1080 IDH1KD tx inconclusive, HT1080NT lethal inconclusive, IL1B secr inh 14, TDP1 cell noCPT 3.7µM* and TDP1 cell CPT 3.3µM*.
CS(=O)(=O)N1CCN=C1SCc1ccc([N+](=O)[O-])cc1 was read as HT1080 IDH1KD tx -14%, HT1080NT lethal 3%, IL1B secr inh 0, TDP1 cell noCPT 6% and TDP1 cell CPT 12%.
CC(C)CNC(=O)C1CCN(c2ccc(S(=O)(=O)N3CCOCC3)cc2[N+](=O)[O-])CC1 was read as HT1080 IDH1KD tx -2%, HT1080NT lethal -5%, IL1B secr inh -13, TDP1 cell noCPT inconclusive and TDP1 cell CPT -27%.
For CCO[C@@H]1OC(C(=O)N2CCN(Cc3ccc4c(c3)OCO4)CC2)=C[C@H](C)[C@H]1CCCO the results were HT1080 IDH1KD tx 3%, HT1080NT lethal -1%, IL1B secr inh -3, TDP1 cell noCPT inconclusive and TDP1 cell CPT -7%.
For Cc1c(C=O)c2ccccc2n1CC(=O)NC(C)c1ccccc1 (stereo unspecified) the results were HT1080 IDH1KD tx -13%, HT1080NT lethal -24%, IL1B secr inh -1, TDP1 cell noCPT 23µM* and TDP1 cell CPT inconclusive.
Screening COc1ccc(/C=C/C(=O)O)cc1S(=O)(=O)N1CCc2ccccc21 returned HT1080 IDH1KD tx -16%, HT1080NT lethal -6%, IL1B secr inh 1, TDP1 cell noCPT -12% and TDP1 cell CPT 4%.
CC(C)(O)C#Cc1ccc([C@@H]2C[C@H]3CN(c4ccccc4)C(=O)[C@]34CCCN24)s1 was read as HT1080 IDH1KD tx inconclusive, HT1080NT lethal -23%, IL1B secr inh -72*, TDP1 cell noCPT inconclusive and TDP1 cell CPT -24%.
O=C1COc2ccc(-c3cc(-c4ccccc4)c4c(n3)-c3cc(Cl)ccc3OC4)cc2N1 was read as TDP1 cell noCPT 1.2µM* and TDP1 cell CPT 3.3µM*.
Screening O=[N+]([O-])c1ccc(S(=O)Cc2ccccc2)c([N+](=O)[O-])c1 (stereo unspecified) returned HT1080 IDH1KD tx 16µM*, HT1080NT lethal 16µM*, IL1B secr inh -101*, TDP1 cell noCPT 0.58µM* and TDP1 cell CPT 0.46µM*.
For COc1ccc(C(=O)NC(=S)N(Cc2ccccc2)Cc2ccccc2)cc1 the results were HT1080 IDH1KD tx -2%, HT1080NT lethal -22%, IL1B secr inh -1, TDP1 cell noCPT 9.2µM* and TDP1 cell CPT 16µM*.
O=C(CNc1cccc([N+](=O)[O-])c1)NC(=O)NC1CCCCC1 was read as HT1080 IDH1KD tx -5%, HT1080NT lethal -10%, IL1B secr inh -52*, TDP1 cell noCPT inconclusive and TDP1 cell CPT 15µM*.
CCc1ccc(NC(=O)c2ccc(F)c(S(=O)(=O)N(CC)c3ccccc3)c2)cc1 was read as HT1080 IDH1KD tx inconclusive, HT1080NT lethal -24%, IL1B secr inh 18, TDP1 cell noCPT 8.2µM* and TDP1 cell CPT inconclusive.
Screening O=C(Nc1nccs1)c1ccc(S(=O)(=O)N2CCCCC2)cc1 returned HT1080 IDH1KD tx 0%, HT1080NT lethal -1%, IL1B secr inh 22, TDP1 cell noCPT -13% and TDP1 cell CPT 2%.
Screening NC(=O)c1ccsc1NC(=O)COC(=O)/C=C/c1ccccc1 returned HT1080 IDH1KD tx 1%, HT1080NT lethal 0%, IL1B secr inh 15, TDP1 cell noCPT 18µM* and TDP1 cell CPT inconclusive.
For NC(=S)N/N=C/c1ccc(-c2cc(Cl)c(Cl)cc2Cl)o1 the results were HT1080 IDH1KD tx inconclusive, HT1080NT lethal inconclusive, IL1B secr inh 29, TDP1 cell noCPT 4.6µM* and TDP1 cell CPT 3.7µM*.
